Inconclusive results are not listed. A number with no mark means an inactive call. Active and inactive are the calls of the source. Calls follow the shape of the dose curve; as a rule, active = well fitted cell-killing curve with a large enough effect; inconclusive = small, poorly fitted or top-dose-only effect, or effect the other way; inactive = flat fitted curve, though single readings scatter. *1 amine or outer side, *2 acyl side, *3 side chain or, on linkers, in order; H or OH if unused. Where a SMILES comes first, the peptide text is derived from it. Bridges are numbered along the chain shown (N, C = ends). Roman numbers before positions name the chains, in order. [ ]: non-standard residue; d: D form. ξ: configuration not given here. Actinocin(9to1) = Cc1c2oc3c(C)ccc(C(=O)[*:1])c3nc-2c(C(=O)[*:2])c(N)c1=O; ξNMeV = CNC(C(=O)O)C(C)C; ξV = CC(C)C(N)C(=O)O; Sar = CNCC(=O)O
test: Identifying Small Molecule Inhibitors of Pancreatic Cancer Stem Cells (SN12C, Spheroid) (AID 1259360); conditions: Potency: SN12C spheroid viability; series mostly up to 46.1 µM; viability (% of control): at the top concentration;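 as to viability (% of control): 100% = DMSO-treated cells and 0% = wells without cells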
Excerpt: Progenitor-like cancer cells, often referred to as cancer stem cells (CSC), are believed to be the drivers of therapeutic resistance and rapid recurrence. CSCs are postulated to reside in specific niches characterized by low oxygen tension, limited nutrient supply, and high redox load. Selectively targeting CSC, alone or in combination with cytotoxic agents, as a means to produce durable remissions is an appealing concept. Modeling these cells in in vitro setting is an important step in finding new therapies and/or targets. Multiple reports highlight that forcing cells in culture into 3-dimensionaly architectures (spheroids) re-establishes key progenitor-like transcriptional signatures. Pancreatic cancer is among the diseases with the most dismal outlook which is driven, largely, by recurance following front-line therapies. […] In hopes of deriving new insight into the targeting of these pancreatic CSCs we examined three established pancreatic cancer cell lines in cytotoxicity assays versus a collection of approved and investigational drugs. Importantly, we screened these lines as traditional monolayer (2D) and spheroid (3D) formats to gain an appreciation of agents with differential activity.
Multicellular tumor spheroids from Panc1, MiaPaCa-2, and the primary low-passage tissue culture line SB.06 were seeded in stem cell media (SCM) in nonadherent 6-well plates coated with hydrogel (Corning Life Sciences, Chelmsford, Mass) and pancreatic spheres generated for 14 days before screening. Cells were seeded into 1536-well solid-bottom white tissue culture treated Greiner Bio One Plates (789173-F) using a MultiDrop Combi (Thermofisher Scientific) dispenser and a small sterile cassette. One column was media alone to be used as a :"no cells" control. The plates were then covered with sterilized stainless steel gasketed lids from Kalypsys. After allowing cells to attach for 4 hours, 23 nL of test compound or control (negative control DMSO and positive control 9.2 uM Bortezomib-final) were added from a 1536-well polypropylene compound source plate to each well using a 1536 head pin tool from Kalypsys. Cells were then incubated for 48 hours at 37C, 95% relative humidity and 5% CO2. After 48 hours, plates were removed from the incubator and 3 uL of CellTiter-Glo (Promega) was added using an Aurora Flying Reagent Dispenser Bioraptor. Plates were incubated at room temperature for 10 minutes prior to reading the luminescence on the Viewlux (PerkinElmer). The relative luciferase units are used to calculate the percent activity using the activity of DMSO in the cells and no cells columns for normalization of no inhibition and full inhibition respectively.
Potency is read from the fitted curve at half-maximal effect.

Structure (SMILES) | Potency | viability (% of control)
Cc1c2oc3c(C)ccc(C(=O)N[C@@H]4C(=O)NC(C(C)C)C(=O)N5CCC[C@H]5C(=O)N(C)CC(=O)N(C)C(C(C)C)C(=O)O[C@@H]4C)c3nc-2c(C(=O)N[C@@H]2C(=O)NC(C(C)C)C(=O)N3CCC[C@H]3C(=O)N(C)CC(=O)N(C)C(C(C)C)C(=O)O[C@@H]2C)c(N)c1=O (some centres not stated) (I: T[ξV]P[Sar][ξNMeV] / II: T[ξV]P[Sar][ξNMeV]; ester I:1-I:C, II:1-II:C; linker I:N-II:N via Actinocin(9to1)) | 0.0047 µM (active) | –
CCC1(O)CC2CN(CCc3c([nH]c4ccccc34)[C@@](C(=O)OC)(c3cc4c(cc3OC)N(C=O)[C@H]3[C@](O)(C(=O)OC)[C@H](OC(C)=O)[C@]5(CC)C=CCN6CC[C@]43[C@@H]65)C2)C1 (some centres not stated) | 3.32 µM (active) | –
NC(=O)Nc1cc(-c2ccc(CN3CCOCC3)c(F)c2)sc1C(=O)N[C@H]1CCCNC1 | 16.6 µM (active) | –
CCC1(Cc2ccc(N)cc2)CCC(=O)NC1=O (configuration not stated) | – | 103% [at 92.2 µM]
O=C(O)CC/C=C\CC[C@H]1[C@@H](N2CCCCC2)[C@@H](O)C[C@@H]1OCc1ccc(-c2ccccc2)cc1 | – | 96.9%
Cc1nnc(C(C)C)n1C1CC2CCC(C1)N2CC[C@H](NC(=O)C1CCC(F)(F)CC1)c1ccccc1 (some centres not stated) | – | 101%
C[C@@H]1CCN(C(=O)CC#N)C[C@@H]1N(C)c1ncnc2[nH]ccc12 | – | 95.1%
CC[C@@H](C(=O)O)C1CC[C@H](C)C([C@@H](C)[C@H](O)[C@H](C)C(=O)[C@H](CC)C2O[C@]3(C=C[C@@H](O)[C@]4(CC[C@@](C)(C5CC[C@](O)(CC)[C@H](C)O5)O4)O3)[C@H](C)C[C@@H]2C)O1 (some centres not stated) | 1.87 µM (active) | –
O=c1cc(C2=CC=CC3Sc4ccccc4SC23)oc(N2CCOCC2)c1 (configuration not stated) | – | 99.6%
CCCCCCCCCCCCCCCCCCOP(=O)([O-])OC1CC[N+](C)(C)CC1 | – | 103% [at 29.8 µM]
CN(NC(=O)CC(=O)NN(C)C(=S)c1ccccc1)C(=S)c1ccccc1 | 0.743 µM (active) | –
CCOc1cc2ncc(C#N)c(Nc3ccc(OCc4ccccn4)c(Cl)c3)c2cc1NC(=O)/C=C/CN(C)C | 4.69 µM (active) | –
